Measured values published in PubChem BioAssay (NCATS).
Results filed as inconclusive are left out. Active and inactive are the calls of the source. The call rests on the fitted dose curve; in most records, active means well fitted curve in the direction sought with a large enough effect; inconclusive means small, poorly fitted or top-dose-only effect, or another doubt; inactive means no such curve, though single readings can be large; an effect the other way counts as inactive or inconclusive.

What was measured:
[1] = target: Arylsulfatase A (Homo sapiens) (UniProt P15289); assay: qHTS screen for enhancers of Arylsulfatase A (ASA1): LOPAC Validation Assay (AID 720538)
Procedure, shortened: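 MLD patient fibroblasts (SV40, ASA-I179S), 1536-well; adhere 6 hrs; cpd 48h, 37 degree C, 5% CO2; pNCS 0.5mM final in lysis buffer, 14h RT; stop 1N NaOH final; fluor. Ex525/Em598.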

[2] = qHTS for compounds that reverse cellular toxicity of Amyloid beta (A-beta) peptide in yeast: LOPAC Validation Assay (AID 720559);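 further: plate controls were DMSO for no effect and equimolar ferric chloride plus clioquinol rescue for full effect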
Procedure, shortened: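 Medium dispensed, compounds pinned, A-beta yeast suspension added; plates held at 30 C for 48 hr; absorbance measured at 600 nm to gauge growth; values scaled between DMSO and FeCl3/clioquinol (equimolar) controls.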

[3] = qHTS for Activators of Parkin Expression: LOPAC Validation Assay (NLuc Reporter) (AID 720572)
Procedure, shortened: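 Cells harboring the Parkin-promoter coincidence reporter were treated for 24 h at seven concentrations. NLuc output was measured sequentially after the FLuc channel and scaled between DMSO and positive control values.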

[4] = qHTS for Activators of Parkin Expression: LOPAC Validation Assay (FLuc Reporter) (AID 720573)
Procedure, shortened: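 Cells seeded, 24 h; compounds pinned, 7-pt dose response; 24 h at 37 C/5% CO2; volume reduced; FLuc reagent 10 min RT; luminescence read. Normalization: DMSO = 0, positive control = 100%.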

[5] = target: T1, Hexokinase-4 (Homo sapiens) + Glucokinase regulatory protein (Homo sapiens) (UniProt P35557+Q14397); assay: qHTS assay for inhibitors of recombinant human GCK-GKRP interaction: Diaphorase-coupled assay (AID 743205)
Procedure, shortened: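 25 mM Hepes pH 7.6, 5 mM glucose, 0.4 mM ATP, 4 U/ml G6PDH; 10 nM each GST-GCK/FLAG-GKRP. Kinetic fluorescence read, 1/min × 30 min. Normalized: DMSO ± enzyme = max/min.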

[6] = target: T1, Hexokinase-4 (Homo sapiens) + Glucokinase regulatory protein (Homo sapiens); assay: qHTS assay for inhibitors of recombinant human GCK-GKRP interaction: ADP-Glo assay (AID 743206);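 further: plate controls were DMSO plus enzyme for no effect and no enzyme for full effect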
Procedure, shortened: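 Pin-transferred compounds meet a 15 nM GST-GCK/15 nM FLAG-GKRP/2 uM S6P mix (dispense concentrations). ATP is then added to 0.4 mM final with 5 mM glucose, and the reaction runs 60 min at room temperature. ADP is quantified luminescently.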

[7] = target: T1, Hexokinase-4 (Homo sapiens) + Glucokinase regulatory protein (Homo sapiens); assay: qHTS assay for inhibitors of recombinant human GCK-GKRP interaction: HTRF assay (AID 743207);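 further: 0% = DMSO with GCK present and -100% = DMSO wells lacking GCK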
Procedure, shortened: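 5 nM GST-GCK + 5 nM FLAG-GKRP + 2 uM S6P, pH 7.1 buffer (25 mM Hepes, 2 mM MgCl2, 25 mM KCl, 1 mM DTT, Tween/BSA); pin-transferred cpd; anti-FLAG XL665/anti-GST K; 60 min RT; HTRF.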

[8] = qHTS Assay for Identifying Gametocytocidal Compounds (AID 743244);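 further: on the % scale 0 is the no-effect control and ±100 the full control effect; actives lower the fluorescent signal which means gametocytes are killed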; settings: P. falciparum 3D7 stage III-V gametocytes, alamarBlue, 72 h; max response: active compounds read low
Procedure, shortened: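 Using 20,000 stage III–V 3D7 gametocytes per well, compounds were incubated 72 h under 37 °C/5% CO2. Viability was then assessed by 24 h alamarBlue reduction, measured fluorometrically at 525/598 nm.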

Sequence of Arylsulfatase A (Homo sapiens) (P15289 whole entry, looked up): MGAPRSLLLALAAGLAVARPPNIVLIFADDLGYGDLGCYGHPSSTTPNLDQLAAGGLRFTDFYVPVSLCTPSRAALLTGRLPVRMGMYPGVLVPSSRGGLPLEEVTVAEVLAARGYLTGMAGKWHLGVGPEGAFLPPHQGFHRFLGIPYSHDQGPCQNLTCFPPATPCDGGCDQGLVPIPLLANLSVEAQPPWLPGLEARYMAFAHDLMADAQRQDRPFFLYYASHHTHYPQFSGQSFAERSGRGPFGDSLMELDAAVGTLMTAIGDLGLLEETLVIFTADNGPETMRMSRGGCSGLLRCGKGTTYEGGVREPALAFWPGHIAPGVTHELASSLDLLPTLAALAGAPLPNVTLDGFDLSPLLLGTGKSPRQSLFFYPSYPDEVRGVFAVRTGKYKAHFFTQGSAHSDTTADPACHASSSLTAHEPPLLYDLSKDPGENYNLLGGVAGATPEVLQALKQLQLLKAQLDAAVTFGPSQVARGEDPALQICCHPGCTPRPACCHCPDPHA
T1 sequence (P35557 whole entry, looked up): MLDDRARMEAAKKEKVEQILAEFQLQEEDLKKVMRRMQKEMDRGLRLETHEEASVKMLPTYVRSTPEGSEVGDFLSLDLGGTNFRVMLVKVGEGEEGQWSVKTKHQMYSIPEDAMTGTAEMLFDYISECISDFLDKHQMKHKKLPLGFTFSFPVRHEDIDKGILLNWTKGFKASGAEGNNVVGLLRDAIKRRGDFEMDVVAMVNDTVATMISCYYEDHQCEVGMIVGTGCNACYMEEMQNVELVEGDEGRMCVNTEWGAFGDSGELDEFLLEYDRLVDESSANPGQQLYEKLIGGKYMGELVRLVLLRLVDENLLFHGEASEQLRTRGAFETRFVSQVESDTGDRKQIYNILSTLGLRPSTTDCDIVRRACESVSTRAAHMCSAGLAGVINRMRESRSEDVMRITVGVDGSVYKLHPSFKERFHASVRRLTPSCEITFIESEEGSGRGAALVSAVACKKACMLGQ
T1 sequence (Q14397 whole entry, looked up): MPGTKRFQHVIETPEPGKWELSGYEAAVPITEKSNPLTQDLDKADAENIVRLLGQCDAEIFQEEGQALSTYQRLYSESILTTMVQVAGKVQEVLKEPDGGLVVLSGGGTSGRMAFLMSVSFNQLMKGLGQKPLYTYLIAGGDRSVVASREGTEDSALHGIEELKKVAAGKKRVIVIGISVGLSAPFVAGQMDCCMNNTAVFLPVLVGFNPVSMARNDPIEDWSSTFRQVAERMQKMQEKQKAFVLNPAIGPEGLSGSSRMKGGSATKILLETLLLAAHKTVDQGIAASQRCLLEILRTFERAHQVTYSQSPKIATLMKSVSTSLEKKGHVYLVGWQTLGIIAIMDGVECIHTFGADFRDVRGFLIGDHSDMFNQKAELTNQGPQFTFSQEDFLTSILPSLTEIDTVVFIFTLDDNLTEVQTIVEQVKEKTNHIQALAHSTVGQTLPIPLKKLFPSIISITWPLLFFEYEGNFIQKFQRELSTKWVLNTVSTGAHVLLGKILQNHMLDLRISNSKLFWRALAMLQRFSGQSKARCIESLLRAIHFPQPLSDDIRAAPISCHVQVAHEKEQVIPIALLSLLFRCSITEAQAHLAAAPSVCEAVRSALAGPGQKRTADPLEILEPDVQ

O=C(O)c1ccccc1Nc1ccccc1
inactive: Potency [1] | outcome [2] | Potency [3] | Potency [4] | Potency [5] | Potency [6] | Potency [7] | max response [8] 4.62%

OC[C@H]1O[C@H](n2cnc3c(N[C@H]4CCC[C@@H]4O)ncnc32)[C@H](O)[C@@H]1O
inactive: Potency [1] | outcome [2] | Potency [3] | Potency [4] | Potency [5] | Potency [6] | Potency [7] | max response [8] 20.9%

NCCS(=O)O
inactive: Potency [1] | outcome [2] | Potency [3] | Potency [4] | Potency [5] | Potency [6] | Potency [7] | max response [8] 18%

C#CCn1c(=O)c2c(ncn2C)n(C)c1=O
inactive: Potency [1] | outcome [2] | Potency [3] | Potency [4] | Potency [5] | Potency [6] | Potency [7] | max response [8] 7.96%

COc1ccc(CCN(C)CCc2ccc(OC)c(OC)c2)cc1OC
inactive: Potency [1] | outcome [2] | Potency [3] | Potency [4] | Potency [5] | Potency [6] | Potency [7] | max response [8] 12.4%

CC(=O)O[C@H]1Cc2ccccc2N(C(N)=O)c2ccccc21
inactive: Potency [1] | outcome [2] | Potency [3] | Potency [4] | Potency [5] | Potency [6] | Potency [7] | max response [8] 18.2%

Cc1ccc([N+](=O)[O-])cc1S(=O)(=O)N(C)C
inactive: Potency [1] | outcome [2] | Potency [3] | Potency [4] | Potency [5] | Potency [6] | Potency [7] | max response [8] 4.81%

CN1C2CCC1CC(OC(c1ccccc1)c1ccccc1)C2 (centres undefined)
inactive: Potency [1] | outcome [2] | Potency [3] | Potency [4] | Potency [5] | Potency [6] | Potency [7] | max response [8] 31%

CC(=O)O[C@H]1CC2(C)[C@@H](C[C@@H](O)[C@H]3[C@@]4(C)CC[C@@H](O)[C@@H](C)[C@@H]4CC[C@@]32C)C1=C(CCC=C(C)C)C(=O)O (some centres undefined)
inactive: Potency [1] | outcome [2] | Potency [3] | Potency [4] | Potency [5] | Potency [6] | Potency [7] | max response [8] 12.4%

NCCCCN=C(N)N
inactive: Potency [1] | outcome [2] | Potency [3] | Potency [4] | Potency [5] | Potency [6] | Potency [7] | max response [8] 3.59%

N[C@@H](CCC(=O)N[C@H](CSN=O)C(=O)NCC(=O)O)C(=O)O
inactive: Potency [1] | outcome [2] | Potency [3] | Potency [4] | Potency [5] | Potency [6] | Potency [7] | max response [8] 16.7%

COc1ccc(CCn2nnnc2C2(c3ccc(C)cc3)CC2)cc1
inactive: Potency [1] | outcome [2] | Potency [3] | Potency [4] | Potency [5] | Potency [6] | Potency [7] | max response [8] 13.1%

CN(CC[C@@H](Oc1ccc(C(F)(F)F)cc1)c1ccccc1)CC(=O)O
inactive: Potency [1] | outcome [2] | Potency [3] | Potency [4] | Potency [5] | Potency [6] | Potency [7] | max response [8] 25.4%
